Laboratory results reported in PubChem BioAssay (NCI).
About 79,000 compounds went through this panel and 15% of them were active in at least one assay; those are over-represented in the sample as a whole. Activity calls are given as the source filed them. No stated cut-off is given here; in the data, active means growth inhibition above about 70%; inactive means the rest.

test: NCI Yeast Anticancer Drug Screen. Data for the bub3 strain (AID 167); conditions: S. cerevisiae bub3 mutant strain, at 50.0 µM (retest, dose inferred, filed as 5.0), hits give high values
Summary of the method: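 In this screen, a yeast mutant lacking normal mitotic checkpoint function is challenged with compound. Relative growth versus vehicle gives the inhibition value.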

Structure (SMILES) | growth inhibition
Oc1ccc(/C=N/NC(=S)Nc2ccccc2)nc1 | 72% (active)
CN(C)COC(=S)SCN(C)C | 99% (active)
Cc1cc2cc3c(c(C(=O)O)c2o1)C(=O)c1ccc2ccccc2c1C3 | 99% (active)
O=C1CC(=S)NC(=S)N1 | -8% (inactive)
O=[N+]([O-])c1cc(I)c(O)c(/C=N/NS(=O)(=O)c2ccc(Cl)cc2)c1 | -1% (inactive)
CCC1CCC(CC)C1=O (stereo unspecified) | 4% (inactive)
Cc1cc(O)c2c(c1)C(=O)c1c(c(O)cc(O)c1-c1c(O)cc(O)c3c1C(=O)c1cc(C)cc(O)c1C3=O)C2=O | 69% (inactive)
CCC(=O)Sc1ccccc1C(=O)Nc1ccc(Cl)cc1 | 74% (active)
COc1cccc(CC2N(S(=O)(=O)c3ccc(C)cc3)CCC23C(=O)Nc2ccccc23)c1OC (stereo unspecified) | 96% (active)
Cc1occc1C(=S)Nc1ccc(Cl)c(C(=O)OCC(C)C)c1 | 78% (active)
CCOC(=O)c1ccc([N+](=O)[O-])o1 | 49% (inactive)
Nc1ccc(S(=O)(=O)O)c2cccc(S(=O)(=O)O)c12 | 2% (inactive)
Cn1c2ccccc2c2nnc(N/N=C/c3ccccn3)nc21 | 99% (active)
C#CC(NCCC(C)CC(C)(C)C)C(C)C (stereo unspecified) | -68% (inactive)
C/C(=N/Nc1ccccc1)C(=O)O | 96% (active)
CCCCCCCCCCCCCCOC(=O)C(N)Cc1ccc(O)cc1 (stereo unspecified) | 98% (active)
O=C(Nc1ccc(S(=O)(=O)NC2CCCCC2)cc1)OCc1ccccc1 | 43% (inactive)
NC1CCCCC1N.O=S(=O)([O-])CCCN1CCN(CCO)CC1.O=S(=O)([O-])CCCN1CCN(CCO)CC1.[Pt+4] | 97% (active)
CCCCCCCNc1ccc2c(cc1=O)C(NC(C)=O)CCc1cc(OC)c(OC)c(OC)c1-2 (stereo unspecified) | 97% (active)
Cc1ccc(NC(=O)c2cc3ccccc3c(N=Nc3cc(S(=O)(=O)O)ccc3O)c2O)c(C)c1 | 92% (active)
O=C(O)/C(Cl)=C(\Cl)C(=O)Nc1cccc(C(F)(F)F)c1 | 99% (active)

same assay, conditions: S. cerevisiae bub3 mutant strain, at 50.0 µM, hits give high values

Structure (SMILES) | growth inhibition
CCCNC(=O)OCc1ccc(NCCN(CC)CC)c2c(=O)c3ccccc3sc12 | -31.1% (inactive)
COc1cc(C(c2cc3c(cc2O)OCO3)N2CCCCC2)cc(OC)c1OC (stereo unspecified) | 31.6% (inactive)
Cc1cc2c(cc1Cl)Sc1nnc(C)n1S2(=O)=O | 84.3% (active)
O=C(Oc1cccc2cccnc12)c1ccccc1 | 98% (active)
CCCCCCN(CCCCCC)CCC(=O)c1ccc2cc(Br)c3ccccc3c2c1 | 98.6% (active)
Cc1c2cc(Cl)ccc2cc2c1ccc1ccccc12 | 96.5% (active)
O=C1OC(CCCl)(c2ccccc2)CC1CN1CCOCC1 (stereo unspecified) | 71.5% (active)
CCOC(=N)CCCSSc1ccc(N=[N+]=[N-])cc1 | 98.8% (active)
Cc1[nH]c2ccccc2c1/C=C1\C(=O)C2CCC1C2 (stereo unspecified) | 39% (inactive)
O=C(O)c1ccc2c3c(ncnc13)-c1ccccc1C2=O | 55.5% (inactive)
CCNCCNc1cc(O)c2c(c1O)C(=O)c1ccccc1C2=O | 78.5% (active)
Nc1nc(N)c2nc(CNc3ccc(C(=O)NC(CCC(=O)O)C(=O)O)cc3)cnc2n1 (stereo unspecified) | 74.8% (active)
COc1ccccc1OC(=O)Oc1ccccc1OC | 57.8% (inactive)
NNC(=O)c1c(SCc2ccccc2)nc2c3ccccc3ccn12 | 39.1% (inactive)
N#CC1Oc2ccccc2N1C(=O)c1ccccc1 (stereo unspecified) | 77.3% (active)
O=C1C2=Cc3ccccc3CCN2c2ccccc21 | 89.8% (active)
Cc1cc([N+](=O)[O-])cc(Cl)c1O | 82.3% (active)
Cc1c(Cl)cccc1N=NC(=O)NNc1cccc(Cl)c1C | 83.3% (active)
CCC[CH2][Sn]1([CH2]CCC)[O]C(=O)CN=Cc2c(ccc3ccccc23)[O]1 | 92.6% (active)
Oc1ccc(/C=N/NC(=S)Nc2ccccc2)nc1 | 84.3% (active)

Structure (SMILES) | growth inhibition
CN(C)COC(=S)SCN(C)C | 98.3% (active)
Cc1cc2cc3c(c(C(=O)O)c2o1)C(=O)c1ccc2ccccc2c1C3 | 99.6% (active)
O=C1CC(=S)NC(=S)N1 | -10.4% (inactive)
O=[N+]([O-])c1cc(I)c(O)c(/C=N/NS(=O)(=O)c2ccc(Cl)cc2)c1 | 72% (active)
CCC1CCC(CC)C1=O (stereo unspecified) | 97.4% (active)
Cc1cc(O)c2c(c1)C(=O)c1c(c(O)cc(O)c1-c1c(O)cc(O)c3c1C(=O)c1cc(C)cc(O)c1C3=O)C2=O | 63.7% (inactive)
CCC(=O)Sc1ccccc1C(=O)Nc1ccc(Cl)cc1 | 56.4% (inactive)
COc1cccc(CC2N(S(=O)(=O)c3ccc(C)cc3)CCC23C(=O)Nc2ccccc23)c1OC (stereo unspecified) | 80.7% (active)
Cc1occc1C(=S)Nc1ccc(Cl)c(C(=O)OCC(C)C)c1 | 57.1% (inactive)
CCOC(=O)c1ccc([N+](=O)[O-])o1 | 91% (active)
Nc1ccc(S(=O)(=O)O)c2cccc(S(=O)(=O)O)c12 | 27.2% (inactive)
Cn1c2ccccc2c2nnc(N/N=C/c3ccccn3)nc21 | 96.2% (active)
C#CC(NCCC(C)CC(C)(C)C)C(C)C (stereo unspecified) | 29.6% (inactive)
C/C(=N/Nc1ccccc1)C(=O)O | 97.4% (active)
CCCCCCCCCCCCCCOC(=O)C(N)Cc1ccc(O)cc1 (stereo unspecified) | 98.5% (active)
O=C(Nc1ccc(S(=O)(=O)NC2CCCCC2)cc1)OCc1ccccc1 | 28.4% (inactive)
NC1CCCCC1N.O=S(=O)([O-])CCCN1CCN(CCO)CC1.O=S(=O)([O-])CCCN1CCN(CCO)CC1.[Pt+4] | -2.7% (inactive)
CCCCCCCNc1ccc2c(cc1=O)C(NC(C)=O)CCc1cc(OC)c(OC)c(OC)c1-2 (stereo unspecified) | 16.9% (inactive)
Cc1ccc(NC(=O)c2cc3ccccc3c(N=Nc3cc(S(=O)(=O)O)ccc3O)c2O)c(C)c1 | 82.8% (active)
O=C(O)/C(Cl)=C(\Cl)C(=O)Nc1cccc(C(F)(F)F)c1 | 99.6% (active)
